SW480 rerep: DNA re-replication induction in SW480 cells. Potency, µM (series often up to 46.1 µM), actives largely listed as activators. AID 624297. SW480 DNA re-replication, Hoechst DNA content imaging, 48 h. hit rate 1.8% among 340,000; further: nearly all actives have a fitted effect of over 55% in size
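Image-based DNA-content assay: after two days of treatment, nuclei were labelled with the DNA dye Hoechst and imaged, and hits were compounds raising the count of nuclei showing high fluorescence intensity.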
IL1B secr inh: blocks inflammasome-driven IL-1 beta release. hit rate 4.7% among 360,000. AID 743279. THP-1 LPS/ATP IL-1B secretion, AlphaLISA, 16 h; stronger effect = lower value. activity change, % at 57.5 µM; in the data active means activity change below about -50%; inconclusive means mostly about -30% to -49%
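Secreted IL-1B measured by AlphaLISA bead assay after 16 h compound exposure of THP-1 cells; compounds (final up to 57.5 uM) added 1 h before LPS (250 ng/mL) and ATP (1.25 mM) stimulation; lower signal means less secretion.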
MCF10A rereplic: inducers of DNA re-replication in MCF 10A breast cells; hit rate 2.9% among 350,000; MCF 10A DNA re-replication, Hoechst nuclear intensity, 48 h; Potency, µM (series often up to 46.1 µM), most hits filed as activators; further: nearly all actives have a fitted effect of over 50% in size
RORgamma inh: blocks mouse ROR gamma transcriptional activity. Drosophila S2 Gal4-RORgamma UAS-luciferase reporter, 20 h. Potency, µM (titrated, usually from 53.6 µM), usual class: inhibitors. hit rate 5.4% among 310,000. AID 2551; further: nearly all actives have a fitted effect of over 60% in size
Target sequence (P51450 whole entry, looked up, the tested form may be a part): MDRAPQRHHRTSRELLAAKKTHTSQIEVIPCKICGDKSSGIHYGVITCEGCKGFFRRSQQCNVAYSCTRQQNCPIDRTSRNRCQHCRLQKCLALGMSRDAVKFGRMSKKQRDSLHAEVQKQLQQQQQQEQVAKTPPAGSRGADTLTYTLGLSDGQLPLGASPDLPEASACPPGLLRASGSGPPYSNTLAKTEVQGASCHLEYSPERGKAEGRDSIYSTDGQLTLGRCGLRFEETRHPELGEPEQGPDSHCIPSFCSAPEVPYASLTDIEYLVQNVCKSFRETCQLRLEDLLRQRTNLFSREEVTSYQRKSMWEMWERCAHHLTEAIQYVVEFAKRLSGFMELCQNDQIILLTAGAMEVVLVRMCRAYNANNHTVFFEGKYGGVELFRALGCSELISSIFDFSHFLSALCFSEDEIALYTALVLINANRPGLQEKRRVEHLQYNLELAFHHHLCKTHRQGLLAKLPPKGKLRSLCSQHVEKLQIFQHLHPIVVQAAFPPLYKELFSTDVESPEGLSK
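Stable Schneider cell line, Gal4 DNA-binding domain fused to ROR gamma, UAS-luciferase. Cmpd 1 hr RT → CuSO4 700 uM final → 20 hr RT → luciferase reagent 10 min → luminescence.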
VP16 counter: Gal4-VP16 reporter inhibition counter-screen | Potency, µM (top dose mostly 53.6 µM), actives largely listed as inhibitors | hit rate 3.5% among 310,000 | Drosophila S2 Gal4-VP16 UAS-luciferase, luminescence, 20 h;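 further: Gal4-VP16 expression switched on by copper sulfate through the metallothionein promoter; nearly all actives have a fitted effect of over 50% in size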
Hits are given with their value; n = inactive; u = inconclusive; x = no result shown; [ ] = remark or other dose. A selection: hits, their analogues and other compounds. The true share with any hit is near 11%. Unless noted, the call rests on the fitted dose curve; in most records, active means well fitted curve in the direction sought with a large enough effect; inconclusive means small, poorly fitted or top-dose-only effect, or another doubt; inactive means no such curve, though single readings can be large; an effect the other way counts as inactive or inconclusive.

SMILES	SW480 rerep	IL1B secr inh	MCF10A rereplic	RORgamma inh	VP16 counter
COc1ccc(C(=O)NCCN(C)C)c2nc3ccccc3cc12	u	-99.2	n	x	x
COc1ccccc1-c1nccc(NC2CCNCC2)n1	x	x	x	n	n
CC1(C)CCC(C)(C)c2cc(NC(=O)c3ccc(C(=O)O)cc3)ccc21	n	x	n	n	n
C/C(Cn1nc([N+](=O)[O-])cc1C)=N\NC(=O)c1cccc(Br)c1	n	n	n	12.6µM	u
Cc1nc2cc(NC(=O)Nc3ccccc3Cl)ccc2n1C	n	u	n	5µM	11µM
FC(F)(F)c1ccccc1NC(=S)NN=C1CCCCCC1	11.6µM	n	u	4.47µM	u
N#Cc1cccc(C(=O)C(=O)N2CCN(C(=O)OCc3ccccc3)CC2)c1	x	n	x	x	x
O=C(CCl)Nc1ccc2c(c1)OCO2	u	-97	n	18µM	n[10 µM]
COc1ccc2c(c1)/C(=C/c1cc(OC)c(OC)c(OC)c1)C(=O)N2	2.59µM	n	u	x	x
CCCCN(C=O)c1c(CC)nc2c(OCc3ccc(S(C)(=O)=O)cc3)cccn12	x	n	x	x	x
O=C(NC(=S)Nc1ccccn1)c1ccccc1	n	n	n	u	u
C[C@H]1[C@H](C)CC[C@]2(C=O)CC[C@]3(C)C(=CC[C@@H]4[C@@]5(C)C[C@@H](O)[C@H](O)[C@@](C)(CO)[C@@H]5CC[C@]43C)[C@H]12	x	x	x	n	u
Cc1sc2ncnc(N3CCN(S(=O)(=O)c4ccc(F)cc4)CC3)c2c1C	n	-57.3	n	n	22.4µM
O=c1c2c(nc3cc(-c4ccc(Br)cc4)[nH]n13)CCCC2	n	-61	u	n	n
O=S(=O)(c1ccc2c(c1)C(O)c1ccccc1CC2)C(F)(F)F (stereo not given)	n	x	n	x	x
N#C/C(=C\c1ccc(O)cc1)C(=O)NCc1ccccc1	n	-63.2	n	n	n
CCOc1cc(-c2c(C#N)c(N)nc3c2CCc2ccccc2-3)ccc1O	u	n	u	n	n
O=C(N/N=C/c1ccc(O)cc1)NC12CC3CC(CC(C3)C1)C2	n	-73.7	n	n	n
CCOc1ccc(CN(C)C(=O)CNC(=O)C2CCCCC2)cc1	u	n	n	n	n
CCNc1nc(NCC)nc(SCCOc2ccc(C)cc2)n1	n	n	21µM	u	u
Cc1ccc(S(=O)(=O)c2c(N)n(Cc3ccco3)c3nc4ccccc4nc23)cc1C	u	u	15µM	n	n
CC(C)OC(=O)c1c(-c2ccc(C(C)C)cc2)csc1NC(=O)C1CCCO1 (stereo not given)	n	n	18.4µM	n	n
N#Cc1ccc(C[C@H](C(=O)O)N2C(=O)c3ccc(C(=O)O)cc3C2=O)cc1	x	x	x	n	n
Cc1ccc(C)c(-c2nnc(NC(=O)COc3ccccc3)o2)c1	n	n	n	x	x
C/C=C/c1ccc(OCC(O)CNCC(c2ccc(OC)cc2)N(C)C)c(OC)c1 (stereo not given)	n	-57	n	n	n
SMILES	SW480 rerep	IL1B secr inh	MCF10A rereplic	RORgamma inh	VP16 counter
COc1ccc(N2CCN(C(CNC(=O)C(=O)NCCCO)c3ccco3)CC2)cc1 (stereo not given)	n	n	u	n	n
COCCCN1C(=O)c2[nH]nc(-c3ccccc3O)c2C1c1ccc(Cl)cc1 (stereo not given)	u	n	u	u	n
COc1cc(C(=O)NC2CCN(C)CC2)ccc1Nc1ncc2c(n1)N(Cc1ccccc1)CCC(=O)N2C	u	n	23µM	x	x
Cc1onc(-c2c(F)cccc2Cl)c1C(=O)Oc1ccccc1	x	n	x	x	x
CC(C)C[C@H](NC(=O)[C@H](CCCCN)NC(=O)[C@H](CCCNC(=N)N)NC(=O)[C@H](C)NC(=O)[C@H](CO)NC(=O)[C@H](CCCCN)NC(=O)[C@H](CCCNC(=N)N)NC(=O)[C@H](C)NC(=O)CNC(=O)[C@@H](NC(=O)[C@H](Cc1ccccc1)NC(=O)CNC(=O)CNC(=O)[C@@H](N)Cc1ccccc1)[C@@H](C)O)C(=O)N[C@@H](C)C(=O)N[C@@H](CC(N)=O)C(=O)N[C@@H](CCC(N)=O)C(=O)O	x	x	x	n	n
Clc1ccc(OCCn2cnc3ccccc32)cc1	n	n	n	3.98µM	n
Cc1ccc(-n2ncc3c(NCc4cccnc4)ncnc32)c(C)c1	n	n	u	u	17.8µM
O=S(=O)(Nc1ccc(N=Nc2ccc(O)c3ccccc23)cc1)c1ccccc1	n	-60	n	n	u
COc1ccc(-c2c(-c3ccc(O)cc3O)n[nH]c2C(F)(F)F)cc1	12µM	n	u	n	10µM
COC(=O)NC(c1cccc(C)c1)[C@@]1(C(=O)OC)CCCC1=O (stereo not given in full)	x	x	x	n[10 µM]	n[10 µM]
Cc1cnc(C(=O)NCC(=O)Nc2ccccc2Br)cn1	u	n	n	x	x
CCCCN(C)CCNC(=O)c1ccc(Cn2c(=S)[nH]c3ccc(Br)cc3c2=O)cc1	n	n	n	u	u
COc1ccc(NC(=O)/C=C/c2ccc(OC(F)F)cc2)cn1	u	-54	21µM	n	n
Cc1ccc(NC(=S)Nc2ccc(F)cc2)c(C)c1	n	-59	n	11µM	u
COCC(=O)N1CCC2CC1c1cc(Cl)ccc12 (stereo not given)	n	n	n	x	x
Cn1c(=O)c(C(=O)NNC(=O)c2cccc(Cl)c2)c(O)c2ccccc21	9.2µM	u	7.31µM	14.1µM	17.8µM
CCc1ccc2ncc(S(=O)(=O)c3ccc(C)c(C)c3)c(N3CCCC3)c2c1	n	n	23µM	u	u
COc1ccc(OC)c(NC(=O)C2(C)CCN2C(=O)CCC2CCCC2)c1 (stereo not given)	x	n	x	x	x
OC1(c2ccc(OC(F)F)cc2)CSC(=Nc2cccnc2)N1Cc1ccco1 (stereo not given)	n	-77	u	u	u
Nc1ccc2oc(-c3ccccc3Cl)cc(=O)c2c1O	n	n	n	n	n
COc1cc(/C=C/C(=O)OCC(=O)Nc2cc(C)on2)ccc1OCC#N	n	n	n	x	x
CCN(CC)CCNC(=O)c1cc(-c2cccnc2)nc2ccc(S(=O)(=O)N3CCC(C)CC3)cc12	n	-99	n	n	n
Cc1occc1-c1n[nH]c(=S)n1CC(C)C	n	n	n	n	n
OC(COc1ccc(OCc2ccccc2)cc1)CN1CCOCC1 (stereo not given)	u	n	9.2µM	n	n
Cc1ccc(NC2=CC(=O)CC(c3ccccc3)C2)cc1 (stereo not given)	21µM	n	8.2µM	n	n
COCCNc1nc(NCC2CCCCC2)c2sc(-c3ccccc3)cc2n1	x	-103	x	x	x

Bioassay records deposited in PubChem by National Center for Advancing Translational Sciences (NCATS).
